Measured values reported in PubChem BioAssay (NCI).
The panel holds about 79,000 compounds, 15% with a hit somewhere; the sample as a whole holds those more often. The source made the active and inactive calls. No stated cut-off is given here; in the data, active means growth inhibition above about 70%; inactive means the rest.

Tests used:
[1] = NCI Yeast Anticancer Drug Screen. Data for the rad52 strain (AID 147);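 further: 0% = growth of vehicle-treated control cultures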; settings: S. cerevisiae rad52 mutant growth inhibition, stronger effect = higher value
Method in brief: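 Measured: yeast growth inhibition. System: strain with a defined DNA damage repair alteration. Reference: vehicle-treated control cultures.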

[2] = NCI Yeast Anticancer Drug Screen. Data for the wt1 strain (AID 149);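 further: 0% = growth of vehicle-treated wt1 cultures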; settings: S. cerevisiae wt1 strain (SPY 50644) growth inhibition, stronger effect = higher value
Method in brief: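 Vehicle-normalised growth inhibition; strain wt1; compound exposure.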

[3] = NCI Yeast Anticancer Drug Screen. Data for the rad50EPP+ strain (AID 151);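 further: 0% = growth of vehicle-treated control cultures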; settings: S. cerevisiae rad50 mutant strain, stronger effect = higher value
Method in brief: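 One strain with a rad50 alteration (rad50EPP+) was compound-treated, its growth then compared to that of vehicle controls.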

[4] = NCI Yeast Anticancer Drug Screen. Data for the mgt1 strain (AID 153); settings: S. cerevisiae mgt1 mutant growth inhibition, stronger effect = higher value
Method in brief: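 After exposure of the mgt1 yeast mutant to compound, growth was measured and reported as inhibition compared with vehicle controls.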

[5] = NCI Yeast Anticancer Drug Screen. Data for the rad50 strain (AID 155);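 further: 0% = growth of vehicle-only cultures of the same strain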; settings: S. cerevisiae rad50 strain growth inhibition, stronger effect = higher value
Method in brief: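 A DNA repair-deficient yeast mutant serves as the test organism; compound-induced growth inhibition is calculated against vehicle-treated cells.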

[6] = NCI Yeast Anticancer Drug Screen. Data for the mec2-1 strain (AID 157); settings: S. cerevisiae mec2-1 strain, stronger effect = higher value
Method in brief: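 Test agents were screened against the mec2-1 yeast strain, with defined DNA repair or cell cycle alteration. Growth was scored as inhibition against vehicle-only controls.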

[7] = NCI Yeast Anticancer Drug Screen. Data for the rad14 strain (AID 159);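 further: 0% = growth of vehicle-treated control cultures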; settings: S. cerevisiae rad14 strain growth inhibition, stronger effect = higher value
Method in brief: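 Vehicle-treated cultures served as the baseline for growth inhibition of a DNA repair-mutant yeast strain exposed to each compound.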

[8] = NCI Yeast Anticancer Drug Screen. Data for the sgs1 mgt1 strain (AID 161);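 further: 0% = growth of cultures given vehicle only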; settings: S. cerevisiae sgs1 mgt1 strain, stronger effect = higher value
Method in brief: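 Genetically altered yeast, compound exposure, growth inhibition relative to vehicle.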

[9] = NCI Yeast Anticancer Drug Screen. Data for the CLN2oe strain (AID 163);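 further: 0% = growth of vehicle-only control cultures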; settings: S. cerevisiae CLN2oe strain, stronger effect = higher value
Method in brief: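 Here, growth inhibition in a cell-cycle-altered yeast strain after compound exposure was quantified against vehicle control growth.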

[10] = NCI Yeast Anticancer Drug Screen. Data for the cln2 rad14 strain (AID 165);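 further: 0% = growth equal to vehicle treated cultures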; settings: S. cerevisiae cln2 rad14 strain, stronger effect = higher value
Method in brief: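 Growth of compound-exposed yeast (cln2 rad14 genotype) measured and expressed as inhibition relative to vehicle.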

[11] = NCI Yeast Anticancer Drug Screen. Data for the bub3 strain (AID 167); settings: S. cerevisiae bub3 mutant strain, stronger effect = higher value
Method in brief: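 Inhibition values come from growth of compound-treated mutant yeast normalised to vehicle-treated controls.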

[12] = NCI Yeast Anticancer Drug Screen. Data for the wt2 strain (AID 169);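 further: 0% = growth of vehicle-treated yeast cultures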; settings: S. cerevisiae wt2 strain growth inhibition, stronger effect = higher value
Method in brief: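 Genetically defined yeast strains from a DNA-repair/cell-cycle panel were used. Compound-exposed yeast growth was measured, and the inhibition was calculated relative to vehicle treatment.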

[13] = NCI Yeast Anticancer Drug Screen. Data for the mlh1 strain (AID 171);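 further: 0% = growth of vehicle-treated control cultures of the same strain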; settings: S. cerevisiae mlh1 strain growth inhibition, stronger effect = higher value
Method in brief: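 Here the genetically defined yeast mutant is grown with each compound, and the extent to which its growth falls below that of vehicle-exposed cells is reported.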

[14] = NCI Yeast Anticancer Drug Screen. Data for the sgs1 strain (AID 173);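 further: 0% = growth of vehicle-only control cultures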; settings: S. cerevisiae sgs1 mutant, stronger effect = higher value
Method in brief: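 Relative growth inhibition, referenced to vehicle, was determined in a yeast strain with a defined alteration affecting DNA damage repair or cell cycle control after compound exposure.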

[15] = NCI Yeast Anticancer Drug Screen. Data for the mlh1 rad18 strain (AID 175); settings: S. cerevisiae mlh1 rad18 strain growth inhibition, stronger effect = higher value
Method in brief: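 In this whole-cell yeast screen, a strain with altered DNA damage repair is challenged with compound, and its growth is measured against matched vehicle-treated controls.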

[16] = NCI Yeast Anticancer Drug Screen. Data for the rad18 strain (AID 177); settings: S. cerevisiae rad18 mutant growth inhibition, stronger effect = higher value
Method in brief: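 Screen uses a yeast strain with a defined lesion in DNA damage repair; compound effect is read as loss of growth compared to untreated vehicle cultures.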

[17] = at 5.0 µM (retest, dose inferred, filed as 0.5)
[18] = at 50.0 µM (retest, dose inferred, filed as 5.0)

Measured: growth inhibition

CSc1nc(=S)[nH]c2c1c(C)nn2-c1ccccc1
active: [5]; [18] 91% | [6]; [18] 97% | [8]; [18] 98% | [8]; at 50.0 µM 72.1% | [11]; [18] 97% | [15]; [18] 84%
inactive: [1]; at 1.2 µM 11% | [1]; at 3.7 µM 18% | [1]; at 11.0 µM 12% | [1]; at 33.0 µM 11% | [1]; at 100.0 µM 41% | [2]; at 1.2 µM 11% | [2]; at 3.7 µM -2% | [2]; at 11.0 µM -1% | [2]; at 33.0 µM -4% | [2]; at 100.0 µM 1% | [3]; at 1.2 µM -17% | [3]; at 3.7 µM -16% | [3]; at 11.0 µM -24% | [3]; at 33.0 µM -10% | [3]; at 100.0 µM 14% | [4]; at 1.2 µM -19% | [4]; at 3.7 µM -15% | [4]; at 11.0 µM -3% | [4]; at 33.0 µM 7% | [4]; at 100.0 µM 35% | [5]; at 1.2 µM 12% | [5]; at 3.7 µM -1% | [5]; [17] 39% | [5]; at 11.0 µM 11% | [5]; at 33.0 µM 11% | [5]; at 50.0 µM 50.8% | [5]; at 100.0 µM 11% | [6]; at 1.2 µM 3% | [6]; at 3.7 µM -6% | [6]; [17] 16% | [6]; at 11.0 µM 1% | [6]; at 33.0 µM -1% | [6]; at 50.0 µM 45.8% | [6]; at 100.0 µM 3% | [7]; at 1.2 µM 9% | [7]; at 3.7 µM 18% | [7]; at 11.0 µM 28% | [7]; at 33.0 µM 23% | [7]; at 100.0 µM 34% | [8]; [17] 42% | [9]; at 1.2 µM -8% | [9]; at 3.7 µM 0% | [9]; at 11.0 µM -4% | [9]; at 33.0 µM 3% | [9]; at 100.0 µM -14% | [10]; [17] 3% | [10]; [18] 62% | [10]; at 50.0 µM 33.8% | [11]; at 1.2 µM -16% | [11]; at 3.7 µM -6% | [11]; [17] 39% | [11]; at 11.0 µM -15% | [11]; at 33.0 µM -17% | [11]; at 50.0 µM 64% | [11]; at 100.0 µM -14% | [12]; at 1.2 µM -14% | [12]; at 3.7 µM 3% | [12]; at 11.0 µM 5% | [12]; at 33.0 µM 12% | [12]; at 100.0 µM 27% | [13]; at 1.2 µM 11% | [13]; at 3.7 µM 9% | [13]; at 11.0 µM 32% | [13]; at 33.0 µM 21% | [13]; at 100.0 µM 41% | [14]; at 1.2 µM 7% | [14]; at 3.7 µM -1% | [14]; at 11.0 µM 9% | [14]; at 33.0 µM 16% | [14]; at 100.0 µM 39% | [15]; [17] 26% | [15]; at 50.0 µM 52.1% | [16]; at 1.2 µM 10% | [16]; at 3.7 µM -10% | [16]; at 11.0 µM 4% | [16]; at 33.0 µM -5% | [16]; at 100.0 µM 36%

OC(c1ccc(F)cc1)(c1ccc(F)cc1)C1CC1
active: [1]; at 100.0 µM 76% | [2]; at 100.0 µM 90% | [5]; [18] 99% | [5]; at 100.0 µM 94% | [6]; [18] 100% | [6]; at 100.0 µM 95% | [7]; at 100.0 µM 97% | [8]; [18] 77% | [9]; at 100.0 µM 93% | [10]; [18] 73% | [11]; [18] 81% | [11]; at 100.0 µM 96% | [12]; at 100.0 µM 87% | [13]; at 100.0 µM 92% | [14]; at 100.0 µM 86% | [15]; [18] 100% | [16]; at 100.0 µM 95%
inactive: [1]; at 1.2 µM -39% | [1]; at 3.7 µM -58% | [1]; at 11.0 µM -47% | [1]; at 33.0 µM 12% | [2]; at 1.2 µM -38% | [2]; at 3.7 µM -33% | [2]; at 11.0 µM -36% | [2]; at 33.0 µM -27% | [3]; at 1.2 µM -10% | [3]; at 3.7 µM -17% | [3]; at 11.0 µM -35% | [3]; at 33.0 µM -26% | [3]; at 100.0 µM 11% | [4]; at 1.2 µM -36% | [4]; at 3.7 µM -47% | [4]; at 11.0 µM -47% | [4]; at 33.0 µM -51% | [4]; at 100.0 µM 20% | [5]; at 1.2 µM -31% | [5]; at 3.7 µM -32% | [5]; [17] 59% | [5]; at 11.0 µM -26% | [5]; at 33.0 µM 32% | [5]; at 50.0 µM 62.9% | [6]; at 1.2 µM -87% | [6]; at 3.7 µM -42% | [6]; [17] 68% | [6]; at 11.0 µM -67% | [6]; at 33.0 µM -32% | [6]; at 50.0 µM 40.1% | [7]; at 1.2 µM -18% | [7]; at 3.7 µM -18% | [7]; at 11.0 µM -7% | [7]; at 33.0 µM 8% | [8]; [17] -4% | [8]; at 50.0 µM 51.4% | [9]; at 1.2 µM -16% | [9]; at 3.7 µM -3% | [9]; at 11.0 µM -9% | [9]; at 33.0 µM -8% | [10]; [17] 41% | [10]; at 50.0 µM 28.9% | [11]; at 1.2 µM -32% | [11]; at 3.7 µM -27% | [11]; [17] 20% | [11]; at 11.0 µM -13% | [11]; at 33.0 µM -16% | [11]; at 50.0 µM 64.8% | [12]; at 1.2 µM -25% | [12]; at 3.7 µM -25% | [12]; at 11.0 µM -5% | [12]; at 33.0 µM -28% | [13]; at 1.2 µM -39% | [13]; at 3.7 µM -64% | [13]; at 11.0 µM -66% | [13]; at 33.0 µM -42% | [14]; at 1.2 µM -62% | [14]; at 3.7 µM -43% | [14]; at 11.0 µM -52% | [14]; at 33.0 µM -42% | [15]; [17] 67% | [15]; at 50.0 µM 64% | [16]; at 1.2 µM -8% | [16]; at 3.7 µM -11% | [16]; at 11.0 µM -21% | [16]; at 33.0 µM 46%
